ADAM17 inh = ADAM17 inhibitors, primary screen, biochemical, QFRET; Disintegrin and metalloproteinase domain-containing protein 17 (Homo sapiens), P78536; recombinant ADAM17, EDANS/DABCYL FRET peptide cleavage; inhibition, % at 6.95 µM; actives 0.83% (n = 370,000); AID 720648, 2013;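 active = inhibition above the mean of compounds lying between control limits plus 3 SD, set per campaign, cut at about 8.5% in these data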
Target sequence (P78536 215-824 limits assumed): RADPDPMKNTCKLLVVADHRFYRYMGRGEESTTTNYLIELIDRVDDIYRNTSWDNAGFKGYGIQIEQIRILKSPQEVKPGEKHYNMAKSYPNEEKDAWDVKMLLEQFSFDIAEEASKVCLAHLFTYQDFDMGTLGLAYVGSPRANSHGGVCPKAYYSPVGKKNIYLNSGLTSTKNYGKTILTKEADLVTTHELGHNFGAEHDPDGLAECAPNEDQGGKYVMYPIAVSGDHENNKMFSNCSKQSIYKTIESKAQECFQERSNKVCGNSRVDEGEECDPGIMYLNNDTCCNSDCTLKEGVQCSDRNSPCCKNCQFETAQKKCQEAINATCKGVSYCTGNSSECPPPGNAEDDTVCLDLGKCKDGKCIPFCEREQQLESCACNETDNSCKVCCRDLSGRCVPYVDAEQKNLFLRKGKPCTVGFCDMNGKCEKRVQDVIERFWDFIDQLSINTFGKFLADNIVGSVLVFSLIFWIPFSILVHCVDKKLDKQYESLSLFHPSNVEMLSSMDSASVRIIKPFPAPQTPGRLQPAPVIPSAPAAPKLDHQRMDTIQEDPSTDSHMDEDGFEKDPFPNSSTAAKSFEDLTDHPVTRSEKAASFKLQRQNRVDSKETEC
PLC-beta3 inh = human PLC-beta3 inhibitors, primary screen, biochemical, fluorescence; 1-phosphatidylinositol 4,5-bisphosphate phosphodiesterase beta-3 (Homo sapiens), Q01970; Purified PLC-beta3, fluorogenic substrate; inhibition, % at 12.2 µM; actives 0.18% (n = 370,000); AID 720704, 2013; in the data active = inhibition above about 11%
KLK7 zymogen act = proKLK7 zymogen activators, primary screen, biochemical, fluorescence intensity; AID 652039, 2013; activation, % at 7 µM; purified proKLK7, EDANS-DABCYL substrate fluorescence; 100% is mature enzyme control, 0% vehicle; actives 0.9% (n = 370,000);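 active = activation above the mean of all tested compounds plus 3 SD, computed per campaign excluding outliers beyond control limits, cut at about 13% in these data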
PLC-gamma1 inh = PLC-gamma1 enzyme inhibitors, primary screen, biochemical, fluorescence, purified enzyme | 1-phosphatidylinositol 4,5-bisphosphate phosphodiesterase gamma-1 (Homo sapiens), P19174 | fluorogenic substrate | inhibition, % at 12.2 µM | actives 0.84% (n = 370,000) | AID 720700, 2013; in the data active = inhibition above about 9.5%
ADAM10 inh = human ADAM10 inhibitors, primary screen, biochemical, QFRET, HTS; Disintegrin and metalloproteinase domain-containing protein 10 (Homo sapiens), O14672; recombinant ADAM10, EDANS/DABCYL FRET peptide cleavage, 3 h; inhibition, % at 7 µM; actives 0.62% (n = 370,000);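 active = inhibition above a per-campaign cutoff equal to the mean of compounds falling between control-based bounds plus 3 SD, cut at about 20% in these data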
ADAM10 confirm = human ADAM10 inhibitors, confirmation, biochemical, QFRET, triplicate; actives 1% (n = 2,100); ADAM10 QFRET peptide cleavage, EDANS fluorescence; shares compounds with ADAM10 inh; inhibition, % at 6.95 µM;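 active = inhibition above about 20% chosen separately for each screening run, limit read from the data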
ADAM17 counter = ADAM17 inhibitors, counter-screen for ADAM10 exosite inhibitor project, biochemical, QFRET, high throughput. actives 0.5% (n = 2,100). ADAM17 QFRET peptide cleavage, EDANS fluorescence. shares compounds with ADAM10 inh. inhibition, % at 6.95 µM;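 active = mean triplicate inhibition above the solvent-only control wells' mean plus 3 SD, cut at about 12% in these data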
ADAM10 ctr = ADAM10 inhibitors, counter-screen for ADAM17 exosite inhibitor project, biochemical, FRET, human ADAM10; shares compounds with ADAM17 inh; recombinant ADAM10, EDANS/DABCYL FRET peptide cleavage, 3 h; inhibition, % at 6.95 µM; actives 47% (n = 2,900); AID 743256, 2014;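 active = mean inhibition over the triplicate runs exceeds the activity threshold set in the earlier primary screen, cut at about 20% in these data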
ADAM17 confirm = ADAM17 inhibitors, hit retest, confirmation, biochemical, QFRET peptide cleavage; AID 743257, 2014; recombinant ADAM17, EDANS/DABCYL QFRET peptide cleavage; shares compounds with ADAM17 inh; actives 65% (n = 2,900); inhibition, % at 6.95 µM;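 active = mean inhibition across replicates above the hit cutoff set in the primary screen, cut at about 8.5% in these data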
Each line names hits and unclear results; the compound was inactive in the other large screens (follow-up assays come after a bar, where shown). This is a sample that favours compounds with a hit; in the whole collection about 2.9% have one here.

C=CCNC(=O)N1CCC(c2nc3ccc(Cl)cc3[nH]2)CC1	none
Cc1ccnc(NC(=O)c2ccc(Cl)c(NC(=O)CCc3ccccc3)c2)c1	none
COc1ccc(NC(=O)Cn2nnc(-c3ccccc3)c2COc2ccc3ccccc3c2)cn1	ADAM17 inh 11.5, ADAM10 inh 20.1 | ADAM10 confirm inactive | ADAM17 counter inactive | ADAM10 ctr 30.9 | ADAM17 confirm 16.7
CCc1cccc(NC(=O)[C@@H]2CCCN2C2=NS(=O)(=O)c3ccccc32)c1	none
Cc1ccc(-c2cc(-c3ccc(C)cc3O)[nH]n2)cc1	ADAM17 inh 12, ADAM10 inh 33 | ADAM10 confirm inactive | ADAM17 counter inactive | ADAM10 ctr 25 | ADAM17 confirm 14
C[C@@H]1C[C@@H]2O[C@H]2CCCCC(=O)Cc2cc(O)cc(O)c2C(=O)O1	none
COc1cc2c(cc1[N+](=O)[O-])-c1ccc([N+](=O)[O-])cc1C2=NO	none
O=C(NCc1ccccc1)c1onc(CSc2ccccc2)c1C(=O)NCC1CC1	ADAM17 inh 11.8, ADAM10 inh 25.3 | ADAM10 confirm inactive | ADAM17 counter inactive | ADAM10 ctr 40.8 | ADAM17 confirm 21.8
O=C(NCc1ccc(OC(F)(F)F)cc1)C1CC(c2c(Cl)cccc2Cl)=NO1 (stereo not given)	ADAM17 inh 9.5, ADAM10 inh 21 | ADAM10 confirm inactive | ADAM17 counter inactive | ADAM10 ctr 24 | ADAM17 confirm 13
O=S1(=O)CC2c3ccccc3CN2CN1Cc1ccc(F)cc1 (stereo not given)	none
CCc1nc2c(OCC3COc4ccccc4O3)cccn2c1N(C)C(=O)c1cccs1 (stereo not given)	none
CCCn1ncc(CN2CCC(N3CCC(C(=O)N4CCOCC4)CC3)CC2)c1C	none
CCCCNC(=O)C[C@H]1C[C@@]2(C(=O)OC)C(=C[C@H](C(C)(C)C)O[C@@H]2C)N(Cc2cccc3ccccc23)C1=O	ADAM17 inh 15, ADAM10 inh 29 | ADAM10 confirm inactive | ADAM17 counter inactive | ADAM10 ctr 26 | ADAM17 confirm 17
COc1ccc2cc(C(=O)C3CCCN(Cc4cnc(N5CCOCC5)s4)C3)ccc2c1 (stereo not given)	none
N=c1c(C(=O)NC2CCCC2)cc2c(=O)n3ccccc3nc2n1CCN1CCOCC1	none
CC1CC2(CCCCC2)Nc2ccc3ccccc3c21 (stereo not given)	none
CCN(CC)S(=O)(=O)c1cccc(C(=O)Oc2cccc(NC(=O)c3cccs3)c2)c1	ADAM17 inh 9.3, ADAM10 inh 27 | ADAM10 confirm inactive | ADAM17 counter inactive | ADAM10 ctr 22 | ADAM17 confirm 13
Cc1cc(NS(=O)(=O)c2ccc(NC(=O)Cc3ccc(Cl)c(Cl)c3)cc2)on1	none
Cc1[nH]c2ccccc2c1C(=O)C(=O)N1CCN(c2cccc(Cl)c2)CC1	ADAM17 inh 18.3, PLC-gamma1 inh 12.6, ADAM10 inh 24.1 | ADAM10 confirm inactive | ADAM17 counter inactive | ADAM10 ctr 25.4 | ADAM17 confirm 8.8
CC(C)=CC(=O)Nc1ccc(Cl)cc1	none
CCOc1ccccc1NC(=O)COC(=O)C(CC)c1ccccc1 (stereo not given)	ADAM17 inh 11.4, ADAM10 inh 21.7 | ADAM10 confirm inactive | ADAM17 counter inactive | ADAM10 ctr inactive | ADAM17 confirm inactive
Cc1ccc(S(=O)(=O)Nc2ccc(-c3csc(-c4ccccc4)n3)cc2)cc1	ADAM17 inh 15.5, ADAM10 inh 31.1 | ADAM10 confirm inactive | ADAM17 counter inactive | ADAM10 ctr 24.1 | ADAM17 confirm 19.8
CC(C)(C)C(=O)OC12CCCN(C1)/C(=C/c1ccncc1)C2 (stereo not given)	none
Cc1oc2c(CN(C)C)c(O)ccc2c(=O)c1-c1ccc2ccccc2n1	none
CCc1nc(N2CCN(C(=S)NCCCOC)CC2)c2c3c(sc2n1)CCCC3	ADAM17 inh 14.0, ADAM10 inh 20.2 | ADAM10 confirm inactive | ADAM17 counter inactive | ADAM10 ctr inactive | ADAM17 confirm inactive
CCC1CCc2sc(C(=O)Nc3cc(S(=O)(=O)N4CCOCC4)ccc3OC)cc2C1 (stereo not given)	none (no result: KLK7 zymogen act)
O=C(Nc1cccc(Cl)c1)N1CCN2C(=O)c3ccccc3C12c1ccccc1 (stereo not given)	ADAM17 inh 11, ADAM10 inh 23 | ADAM10 confirm inactive | ADAM17 counter inactive | ADAM10 ctr 20 | ADAM17 confirm 12
O=C(CN1CCN(S(=O)(=O)c2ccc(Br)cc2)CC1)N/N=C/c1ccco1	none
C=C(C)C(=O)OCC(O)COc1ccc(C(C)(C)c2ccc(OCC(O)COC(=O)C(=C)C)cc2)cc1 (stereo not given)	ADAM17 inh 9.5, ADAM10 inh 35 | ADAM10 confirm inactive | ADAM17 counter inactive | ADAM10 ctr 33 | ADAM17 confirm 18
COc1ccc(C)cc1NC(=O)CN1CCCN(S(=O)(=O)c2ccc(Br)cc2)CC1	none
CC(C)C(NS(=O)(=O)c1c(Cl)cccc1Cl)C(=O)OCC(=O)c1c[nH]c2ccccc12 (stereo not given)	ADAM17 inh 14.9, ADAM10 inh 28.1 | ADAM10 confirm inactive | ADAM17 counter inactive | ADAM10 ctr inactive | ADAM17 confirm 13.7
COC(=O)C1CN(Cc2ccccc2)CCS(=O)(=O)N1Cc1ccc(C)cc1 (stereo not given)	none
C[C@@H]1CN([C@@H](C)CO)C(=O)CCCn2cc(nn2)CO[C@H]1CN(C)S(=O)(=O)c1ccc2c(c1)OCCCO2	none
C#CCONC(=O)c1cc(OCC(F)(F)F)ccc1OCC(F)(F)F	none
C=CCC[C@H](Cc1ccc(F)cc1)C(=O)OC[C@@H](Cc1c[nH]c2ccccc12)NC(=O)[C@@H](CC=C)CC(=O)N[C@@H](CO)Cc1ccccc1	ADAM17 inh 11.3, ADAM10 inh 22.5 | ADAM10 confirm inactive | ADAM17 counter inactive | ADAM10 ctr inactive | ADAM17 confirm inactive
